Test systems include NCI-H23 lung; NCI-H226 lung; NCI-H322M lung; HOP-62 NSCLC; NCI-H460 lung; HOP-92 NSCLC; NCI-H522 lung; A549/ATCC NSCLC; 786-0 renal; COLO 205 colon.
Assay in all cases: NCI-60 one-dose screen, 48 h (100 = growth as untreated, 0 = no growth, -100 = all killed)
What all share (settings): 10 µM unless noted

The panel holds about 83,000 compounds, 20% with a hit somewhere; the sample as a whole holds those more often.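 Single-concentration screen, 48 h exposure, 96-well plates. Endpoint: percent growth. Below 10 = active.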 Values without a mark were called inactive. Active and inactive are the calls of the source.

On to `Cn1c(=O)c2[nH]c(N/N=C/c3ccccc3Br)nc2n(C)c1=O`, for which the growth in the assay on NCI-H23 lung was 107%; in the assay with NCI-H226 lung it was 110%; with NCI-H322M lung, 95.5%; in the assay on HOP-62 NSCLC, 112%; with NCI-H460 lung it was 110%; with HOP-92 NSCLC, 104%. The growth is 89.7% in the assay with NCI-H522 lung, 101% in the assay with A549/ATCC NSCLC, 96.9% in the assay on 786-0 renal and 137% in the assay on COLO 205 colon.
For the molecule `COc1cc(-c2cc(-c3cccs3)c(C#N)c(N3CCOCC3)n2)cc(OC)c1OC`, the growth in the assay with NCI-H23 lung was 101%; in the assay with NCI-H226 lung, 111%; with NCI-H322M lung, 100%; in the assay on HOP-62 NSCLC it was 134%; in the assay with NCI-H460 lung, 11.1%; with HOP-92 NSCLC, 101%. Moreover, the growth with NCI-H522 lung was 80.3%; with A549/ATCC NSCLC, 83.6%; in the assay with 786-0 renal, 37.7%; in the assay on COLO 205 colon, 56.4%.
Consider `CCOC(=O)C1=NN(c2ccccc2)C(=O)/C1=C\N1C(=O)CC(=O)NC1=S`, for which the growth in the assay with NCI-H23 lung is 99%; with NCI-H226 lung, 92.5%; in the assay with NCI-H322M lung, 96%; in the assay on HOP-62 NSCLC it was 90.1%; with NCI-H460 lung, 106%; in the assay with HOP-92 NSCLC, 102%. Moreover, the growth was 88.8% with NCI-H522 lung, 103% with A549/ATCC NSCLC, 106% with 786-0 renal and 103% in the assay with COLO 205 colon.
In the case of `O=C1NC(=O)c2c1c1c3ccccc3ccc1c1[nH]c3ccc(Br)cc3c21`, the growth in the assay with NCI-H23 lung was 2.08% (active); in the assay on NCI-H226 lung it was 48.9%; in the assay on NCI-H322M lung, 21%; with HOP-62 NSCLC it was 22.3%; in the assay with NCI-H460 lung, 3.5% (active); in the assay with HOP-92 NSCLC, 7.3% (active). Besides, the growth with NCI-H522 lung is 20.1%; with A549/ATCC NSCLC, 18.8%; in the assay with 786-0 renal it was 30.7%; with COLO 205 colon, 9.33% (active).
In the case of `O=C(Cn1c(-c2ccc([N+](=O)[O-])cc2)nc2ccccc21)NNC(=O)c1cccnc1`, the growth is 83.4% with NCI-H23 lung; 60.3% in the assay on NCI-H226 lung; 88.6% in the assay on NCI-H322M lung; 95.2% in the assay with HOP-62 NSCLC; 76.2% in the assay with NCI-H460 lung; 38% with HOP-92 NSCLC. The growth was 54.7% in the assay on NCI-H522 lung, 91.1% in the assay on A549/ATCC NSCLC, 93% in the assay on 786-0 renal and 92.6% in the assay with COLO 205 colon.
Take `Cc1ccc(-c2nc(N3CCNCC3)c3oc(-c4ccccc4)nc3n2)cc1`: the growth is 35.3% in the assay on NCI-H23 lung; 110% with NCI-H226 lung; -78.5% (active) with NCI-H322M lung; -6.18% (active) in the assay with HOP-62 NSCLC; -72.5% (active) in the assay on NCI-H460 lung; -25.6% (active) in the assay with HOP-92 NSCLC. Besides, the growth in the assay with NCI-H522 lung is -81.8% (active); in the assay on A549/ATCC NSCLC it was 3.88% (active); in the assay with 786-0 renal, -87.8% (active); in the assay with COLO 205 colon, -91.1% (active).
For `O=C1/C(=C/c2ccc(-c3ccc(Br)cc3)o2)SC(=S)N1CCc1ccc(O)cc1`, the growth in the assay with NCI-H23 lung is 75.8%; in the assay on NCI-H226 lung, 90.2%; with NCI-H322M lung it was 84.5%; in the assay on HOP-62 NSCLC it was 90.6%; in the assay on NCI-H460 lung, 60.3%; in the assay with HOP-92 NSCLC, 60%. For the same molecule, the growth in the assay on NCI-H522 lung was 13.7%; in the assay with A549/ATCC NSCLC it was 67.5%; with 786-0 renal, 5.73% (active); with COLO 205 colon, -27.8% (active).
`O=C1c2c(c3c4ccc(Br)cc4oc3c3[nH]c4ccccc4c23)C(=O)N1O`: the growth in the assay on NCI-H23 lung is 22.7%; in the assay with NCI-H226 lung, 61.7%; in the assay with NCI-H322M lung it was 59.7%; with HOP-62 NSCLC, 29.3%; in the assay with NCI-H460 lung, 10.7%; in the assay with HOP-92 NSCLC it was -2.77% (active). Further, the growth in the assay on NCI-H522 lung was 6.86% (active); in the assay on A549/ATCC NSCLC, 64.3%; with 786-0 renal it was 84.8%; in the assay on COLO 205 colon it was 42.7%.
With `Cn1ccnc1C(=O)C(=O)Nc1ccc(CC(=O)Nc2ccccc2)cc1`, the growth was 104% in the assay with NCI-H23 lung; 96.4% with NCI-H226 lung; 102% in the assay with NCI-H322M lung; 107% in the assay with HOP-62 NSCLC; 102% in the assay with NCI-H460 lung; 103% with HOP-92 NSCLC. Further, the growth in the assay on NCI-H522 lung is 99.5%; in the assay on A549/ATCC NSCLC it was 108%; with 786-0 renal, 104%; in the assay with COLO 205 colon, 109%.
`Brc1c2c(c(Br)c3ccccc13)CCCC2`: the growth was 97.7% with NCI-H23 lung; 85.8% in the assay on NCI-H226 lung; 99.6% in the assay on NCI-H322M lung; 84% with HOP-62 NSCLC; 111% in the assay with NCI-H460 lung; 80.9% in the assay with HOP-92 NSCLC. Besides, the growth in the assay on NCI-H522 lung was 75.5%; in the assay with A549/ATCC NSCLC, 79.7%; in the assay on 786-0 renal, 102%; with COLO 205 colon, 102%.
As to `CSc1nc2sc3c(c2c(=O)n1-c1ccc([N+](=O)[O-])cc1)CCCCC3`, the growth is 90.8% in the assay with NCI-H23 lung; 94% in the assay with NCI-H226 lung; 88.8% in the assay with NCI-H322M lung; 73.4% in the assay with HOP-62 NSCLC; 74.7% in the assay with NCI-H460 lung; 94.6% in the assay on HOP-92 NSCLC. Besides, the growth with NCI-H522 lung was 81%; in the assay with A549/ATCC NSCLC, 81.1%; in the assay on 786-0 renal, 95.7%; in the assay with COLO 205 colon, 99%.
Take `COc1cc(-c2nc(SCC(C)C)nc(Nc3cccc4ccccc34)c2C#N)cc(OC)c1OC`: the growth with NCI-H23 lung was 102%; with NCI-H226 lung, 82.5%; with NCI-H322M lung, 101%; in the assay with HOP-62 NSCLC it was 87.2%; in the assay with NCI-H460 lung, 82.3%; in the assay with HOP-92 NSCLC, 92.9%. For the same molecule, the growth with NCI-H522 lung was 89.2%; with A549/ATCC NSCLC, 88.4%; in the assay with 786-0 renal it was 103%; in the assay on COLO 205 colon, 95.3%.
Turning to `COc1ccc2c(c1)c(-c1noc(C(=O)c3cn(C)c4ccc(Br)cc34)n1)cn2C`, the growth in the assay with NCI-H23 lung was 99.3%; with NCI-H226 lung, 93.8%; with NCI-H322M lung it was 97%; in the assay on HOP-62 NSCLC, 93.9%; in the assay on NCI-H460 lung it was 105%; in the assay on HOP-92 NSCLC, 108%. Besides, the growth with NCI-H522 lung was 76.9%; in the assay on A549/ATCC NSCLC, 84.5%; in the assay with 786-0 renal, 112%; in the assay with COLO 205 colon it was 110%.
For the molecule `CNC(=O)c1cc(Oc2ccc3nc(NC(C)=O)sc3c2)ccn1`, the growth with NCI-H23 lung was 103%; in the assay with NCI-H226 lung it was 101%; with NCI-H322M lung, 104%; in the assay on HOP-62 NSCLC, 109%; with NCI-H460 lung, 104%; in the assay on HOP-92 NSCLC, 99.9%. Moreover, the growth was 104% in the assay on NCI-H522 lung, 102% in the assay on A549/ATCC NSCLC, 94.6% in the assay on 786-0 renal and 105% in the assay with COLO 205 colon.

(Values after PubChem BioAssay (NCI).)
